Measured values reported in PubChem BioAssay.
The source made the active and inactive calls.

Tests used:
[1] = E. coli DRC41 culture turbidity changes, primary screen, E. coli filamentation inducer project, strain DRC41, OD650, 48 h (AID 1152);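 also: E. coli MC1000 strain DRC41 lacking acrAB efflux pump and sulA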; conditions: E. coli DRC41 (acrAB sulA), higher = more signal, called active from +8 up or from −8 down
[2] = small-molecule binders of probe aLefty1, primary screen, biochemical, small-molecule microarray, 635/667 nm fluorescence (AID 1153); conditions: higher = more signal;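 also: score merges spot fluorescence with signal-to-noise ratio from the scanned slide images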
[3] = PSAC antagonists in infected red cells, primary screen, cell-based, P. falciparum Indochina, OD700, 1 h (AID 1154); conditions: P. falciparum Indochina infected RBC osmotic lysis, higher = more signal, called active from +8 up or from −8 down
[4] = PSAC antagonists in infected red cells, primary screen, cell-based, P. falciparum Indochina, OD700, 2 h (AID 1155);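 also: lysis reports solute entry through the parasite surface anion channel PSAC; channel blockers reduce lysis of infected cells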; conditions: P. falciparum Indochina infected erythrocytes, osmotic lysis OD700; higher = more signal, called active from +8 up or from −8 down
[5] = osmotic lysis modulators in infected erythrocytes, primary screen, PSAC antagonist project, cell-based, P. falciparum Indochina, OD700, 3 h (AID 1156); conditions: higher = more signal, called active from +8 up or from −8 down
[6] = PSAC antagonists in infected red cells, primary screen, cell-based, P. falciparum Indochina, OD700, 18 h (AID 1157); conditions: P. falciparum Indochina infected erythrocytes, osmotic lysis OD700, 18 h; higher = more signal, called active from +8 up or from −8 down
[7] = modulators of S6 phosphorylation in cells, primary screen, cell-based, A549, cytoblot, luminescence, serum-stimulated (AID 1158); conditions: A549 phospho-S6 cytoblot, 5 h, higher = more signal;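 also: serum-stimulated A549 lung adenocarcinoma cells; signal is phosphorylated S6 detected by cytoblot immunostaining with HRP secondary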
[8] = molecular target: NADPH oxidase 2 (Homo sapiens) (UniProt P04839); experiment: NOX2-dependent H2O2 signal modulators, primary screen, NOX inhibitor project, cell-based, HEK293-NOX2, PMA-stimulated, Amplex Red fluorescence (AID 1159); conditions: 45 min, higher = more signal, called active from +8 up or from −8 down; also: test concentration not given here
[9] = molecular target: NADPH oxidase 4 (Homo sapiens) (UniProt Q9NPH5); experiment: NOX4-dependent H2O2 signal modulators, primary screen, NOX inhibitor project, cell-based, HEK293-NOX4, tetracycline-induced, Amplex Red fluorescence (AID 1160); conditions: 45 min, higher = more signal, called active from +8 up or from −8 down
[10] = molecular target: NADPH oxidase 5 (Homo sapiens) (UniProt Q96PH1); experiment: NOX5-dependent H2O2 signal modulators, primary screen, NOX inhibitor project, cell-based, HEK293-NOX5, Amplex Red fluorescence (AID 1161); conditions: HEK293-NOX5, ionomycin, 45 min, higher = more signal
[11] = A549 cell viability effects, profiling panel, calcein-AM fluorescence, 48 h, basal (AID 1162); conditions: higher = more signal; also: test concentration not given here
[12] = adipocyte viability effects, profiling panel, cell-based, 3T3-L1 adipocytes, calcein-AM fluorescence, 48 h, basal (AID 1163); conditions: 3T3-L1 adipocytes viability, higher = more signal; also: test concentration not given here
[13] = HepG2 cell viability effects, profiling panel, calcein-AM fluorescence, 48 h, basal (AID 1164); conditions: higher = more signal; also: test concentration not given here
[14] = MM1S cell viability effects, profiling panel, calcein-AM fluorescence, 48 h, basal (AID 1165); conditions: higher = more signal;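 also: viability of MM1S multiple myeloma cells under basal unstimulated conditions; test concentration not given here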
[15] = basal RPMI8226 viability, no added stimulus, profiling panel, cell-based, calcein-AM fluorescence, 48 h, PK04 Diversity Set (AID 1166); conditions: RPMI8226 myeloma viability, higher = more signal;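 also: cells grown under basal conditions without added stimulus; test concentration not given here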
[16] = basal HepG2 mitochondrial membrane potential changes, profiling panel, cell-based, JC-1 fluorescence, 24 h, 100 nL compound (AID 1167); conditions: higher = more signal; also: test concentration not given here
[17] = basal 3T3-L1 adipocyte mitochondrial potential changes, profiling panel, cell-based, JC-1 fluorescence, 3T3-L1 adipocytes, 24 h, 100 nL compound (AID 1168); conditions: JC-1 mitochondrial fluorescence, higher = more signal, called active from +8 up or from −8 down; also: test concentration not given here
[18] = basal RPMI8226 mitochondrial membrane potential changes, profiling panel, cell-based, JC-1 fluorescence, 24 h, 100 nL compound (AID 1169); conditions: RPMI8226 myeloma, JC-1 mitochondrial potential fluorescence, higher = more signal; also: test concentration not given here
[19] = basal MM1S mitochondrial membrane potential changes, profiling panel, cell-based, JC-1 fluorescence, 24 h, 100 nL compound (AID 1170); conditions: higher = more signal; also: test concentration not given here
[20] = A549 lung cancer cell viability effects, profiling panel, resazurin fluorescence, 24 h, PK04 Diversity Set (AID 1171); conditions: higher = more signal, called active from +8 up or from −8 down; also: test concentration not given here

Sequence of NADPH oxidase 5 (Homo sapiens) (Q96PH1 whole entry, looked up): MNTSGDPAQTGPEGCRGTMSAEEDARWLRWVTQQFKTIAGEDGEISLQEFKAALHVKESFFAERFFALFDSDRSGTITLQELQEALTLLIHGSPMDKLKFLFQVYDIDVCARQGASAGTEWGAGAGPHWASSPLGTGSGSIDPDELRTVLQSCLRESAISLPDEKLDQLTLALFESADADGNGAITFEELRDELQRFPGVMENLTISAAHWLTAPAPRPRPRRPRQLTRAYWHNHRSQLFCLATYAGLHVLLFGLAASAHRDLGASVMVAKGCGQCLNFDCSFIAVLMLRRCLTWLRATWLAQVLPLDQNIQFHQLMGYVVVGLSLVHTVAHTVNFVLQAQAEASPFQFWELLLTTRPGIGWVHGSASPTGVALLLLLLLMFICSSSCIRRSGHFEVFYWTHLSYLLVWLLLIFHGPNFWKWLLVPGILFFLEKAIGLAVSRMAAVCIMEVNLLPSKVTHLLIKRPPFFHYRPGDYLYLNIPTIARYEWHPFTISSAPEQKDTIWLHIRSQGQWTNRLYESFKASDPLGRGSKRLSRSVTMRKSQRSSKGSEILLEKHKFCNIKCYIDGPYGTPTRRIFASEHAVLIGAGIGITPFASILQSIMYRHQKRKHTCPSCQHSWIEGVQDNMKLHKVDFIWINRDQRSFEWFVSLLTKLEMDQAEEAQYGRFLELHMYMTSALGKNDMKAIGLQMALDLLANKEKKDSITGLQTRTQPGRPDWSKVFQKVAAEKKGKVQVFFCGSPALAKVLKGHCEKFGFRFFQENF
Sequence of NADPH oxidase 2 (Homo sapiens) (P04839 whole entry, looked up): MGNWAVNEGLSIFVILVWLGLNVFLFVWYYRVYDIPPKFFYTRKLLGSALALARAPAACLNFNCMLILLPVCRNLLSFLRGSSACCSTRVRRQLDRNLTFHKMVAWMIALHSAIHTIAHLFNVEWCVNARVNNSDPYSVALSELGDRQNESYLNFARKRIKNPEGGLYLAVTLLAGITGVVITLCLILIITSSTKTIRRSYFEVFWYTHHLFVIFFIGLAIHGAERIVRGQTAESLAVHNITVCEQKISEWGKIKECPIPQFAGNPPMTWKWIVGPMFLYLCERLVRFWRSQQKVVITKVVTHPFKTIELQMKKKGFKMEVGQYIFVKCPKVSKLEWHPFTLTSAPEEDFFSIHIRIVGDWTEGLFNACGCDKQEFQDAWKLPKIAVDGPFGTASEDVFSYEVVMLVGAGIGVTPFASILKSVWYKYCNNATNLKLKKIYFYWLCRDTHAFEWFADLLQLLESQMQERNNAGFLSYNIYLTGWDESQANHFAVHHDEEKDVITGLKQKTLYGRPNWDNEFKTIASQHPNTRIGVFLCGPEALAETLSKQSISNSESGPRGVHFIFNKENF
Sequence of NADPH oxidase 4 (Homo sapiens) (Q9NPH5 whole entry, looked up): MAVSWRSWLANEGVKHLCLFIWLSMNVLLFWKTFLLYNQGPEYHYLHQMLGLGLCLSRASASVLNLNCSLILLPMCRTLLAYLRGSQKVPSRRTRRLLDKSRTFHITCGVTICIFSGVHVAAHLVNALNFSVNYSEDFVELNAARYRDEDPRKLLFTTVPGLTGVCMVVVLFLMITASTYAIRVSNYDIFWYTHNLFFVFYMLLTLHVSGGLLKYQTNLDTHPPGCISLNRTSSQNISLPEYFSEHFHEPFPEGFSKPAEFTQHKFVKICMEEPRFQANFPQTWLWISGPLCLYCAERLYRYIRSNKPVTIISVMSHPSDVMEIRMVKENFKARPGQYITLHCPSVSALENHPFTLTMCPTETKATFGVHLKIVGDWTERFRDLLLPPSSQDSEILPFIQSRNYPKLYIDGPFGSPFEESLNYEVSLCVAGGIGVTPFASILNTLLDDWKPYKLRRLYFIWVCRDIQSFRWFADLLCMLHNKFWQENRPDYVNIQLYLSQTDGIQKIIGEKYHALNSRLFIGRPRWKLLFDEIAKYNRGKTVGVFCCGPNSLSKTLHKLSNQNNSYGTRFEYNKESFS

Compound	z-score [1]	composite z-score [2]	z-score [3]	z-score [4]	z-score [5]	z-score [6]	z-score [7]	z-score [8]	z-score [9]	z-score [10]	z-score [11]	z-score [12]	z-score [13]	z-score [14]	z-score [15]	z-score [16]	z-score [17]	z-score [18]	z-score [19]	z-score [20]
Cc1ccc(S[C@]2(C(=O)NCC(F)(F)F)CC(=O)N(C3CCCCC3)[C@@H]2c2ccc(CO)cc2)cc1	0.344 (inactive)	0.123	1.58 (inactive)	0.525 (inactive)	0.621 (inactive)	0.157 (inactive)	-0.14	-0.941 (inactive)	0.03 (inactive)	0.192	0.815	0.132	0.844	-1.03	-0.758	1.11	0.466 (inactive)	0.0558	-0.42	-0.0508 (inactive)
CC1CC/C=C\[C@H]2OC34C=CCN(c5ccc(Cl)cc5)C(=O)[C@H]3N(CCCO)C(=O)[C@]4(C)C2C(=O)O1 (stereo not given in full)	-0.836 (inactive)	0.135	0.113 (inactive)	0.66 (inactive)	-0.338 (inactive)	0.356 (inactive)	-0.264	1.5 (inactive)	-1.22 (inactive)	2.34	0.606	0.208	-0.865	1.04	0.338	-0.713	-0.887 (inactive)	-0.294	1.86	-0.6 (inactive)
COCCOC(=O)N1C(=O)[C@@]2(c3cc(C#CCC(C(=O)OC)C(=O)OC)ccc31)[C@H](c1ccc(OCCO)cc1)N1[C@H](c3ccccc3)[C@H](c3ccccc3)OC(=O)[C@H]1[C@@H]2C(=O)N1CCCCCCC1	0.759 (inactive)	2.81	3.66 (inactive)	1.98 (inactive)	1.04 (inactive)	0.901 (inactive)	-0.0522	2.05 (inactive)	0.397 (inactive)	2.28	0.52	0.586	0.496	-0.169	-0.602	0.119	-2.24 (inactive)	-0.635	-1.15	0.78 (inactive)
C[C@]1(C(=O)NCC(F)(F)F)c2ccccc2C(=O)N(Cc2ccc(OC(F)(F)F)cc2)[C@H]1c1ccc(CO)cc1	-0.831 (inactive)	-0.284	2.58 (inactive)	0.295 (inactive)	3.67 (inactive)	0.451 (inactive)	-0.32	1.45 (inactive)	-0.0975 (inactive)	-1.45	0.377	0.194	0.334	0.0863	-1.37	0.756	-0.235 (inactive)	1.04	0.157	0.0382 (inactive)
COCCOC(=O)N1C(=O)[C@@]2(c3cc(C#CC4(O)CCCCCC4)ccc31)[C@H](c1ccc(OCCO)cc1)N1[C@H](c3ccccc3)[C@H](c3ccccc3)OC(=O)[C@H]1[C@@H]2C(=O)N1CCCCCCC1	0.148 (inactive)	2.52	2.18 (inactive)	2.02 (inactive)	0.736 (inactive)	1.02 (inactive)	0.49	0.707 (inactive)	-1.45 (inactive)	0.0377	-0.359	2.14	0.292	-0.834	-1.78	-1.1	-2.25 (inactive)	-0.468	-1.08	-0.557 (inactive)
CCCCCN1CC=CC23O[C@@H]4C=CCOC(=O)[C@@H]4[C@H]2C(=O)N(CCCCCO)[C@@H]3C1=O (stereo not given in full)	1.73 (inactive)	-0.0766	1.47 (inactive)	0.702 (inactive)	1.45 (inactive)	0.601 (inactive)	0.461	1.35 (inactive)	0.575 (inactive)	1.94	-0.438	-0.28	-1.03	1.27	-1.6	-0.012	0.211 (inactive)	0.85	0.876	-0.0947 (inactive)
CCCC=C(CCC)[C@@H](NS(=O)(=O)c1ccc(Cl)cc1)c1ccccc1	-2.04 (inactive)	0.345	1.02 (inactive)	0.1 (inactive)	1.16 (inactive)	0.814 (inactive)	0.717	-1.64 (inactive)	-3.24 (inactive)	1.59	-1.61	-0.224	-1.42	-1.18	-3.77	-3.69	0.0744 (inactive)	-0.372	-0.676	2.17 (inactive)
CC(=O)NCCCC[C@@H]1NC(=O)[C@H]2C[C@@H](C(=O)NCCCCCC[N+](C)(C)C)[C@@H](c3ccc(O)cc3)N2C1=O	0.371 (inactive)	0.0262	1.94 (inactive)	0.369 (inactive)	0.469 (inactive)	0.0802 (inactive)	-0.054	0.834 (inactive)	0.288 (inactive)	-0.454	-0.74	0.234	-1.22	-0.0244	0.512	-0.896	0.217 (inactive)	0.0883	-0.251	0.615 (inactive)
CC(C)c1ccc(NN2C(C(O)C(C)C)C=CC3C(=O)N(c4ccccc4)C(=O)C32)cc1 (stereo not given)	-0.671 (inactive)	0.996	1.37 (inactive)	0.83 (inactive)	0.42 (inactive)	1.37 (inactive)	-0.452	-0.862 (inactive)	-4.22 (inactive)	-4.95	-0.149	-0.0009	-0.463	-0.871	-0.542	-0.419	-1.52 (inactive)	-0.692	0.54	-1.28 (inactive)
COC(=O)[C@@]1(CCS(=O)(=O)c2ccccc2)N=C(c2ccc(OCCCO)cc2)O[C@H]1c1ccccc1N=[N+]=[N-]	-0.527 (inactive)	-0.0559	26.9 (active)	22.3 (active)	1.09 (inactive)	3.42 (inactive)	0.819	-1.31 (inactive)	1.02 (inactive)	-1.59	-1.66	0.81	-0.474	-0.746	0.206	0.335	-0.852 (inactive)	-0.687	-0.426	-2.02 (inactive)
C=C(COC)/C(=C/C[C@@H](OC(C)=O)c1ccccc1OCCO)c1cc(C(=O)OC)ccc1OC	0.0999 (inactive)	0.0945	17.2 (active)	2.52 (inactive)	1.68 (inactive)	1.04 (inactive)	-0.0651	0.857 (inactive)	-0.16 (inactive)	-1.46	1.2	-2.49	0.5	-3.3	-0.866	0.751	0.00709 (inactive)	-0.338	-0.875	0.368 (inactive)
CC(C)C[C@@H]1NC(=O)[C@@]23C(=O)N[C@@H](Cc4ccccc4)C2[C@H](C)[C@@]2(C)O[C@H]2C3/C=C/C/C=C\CNC(=O)[C@@H](CC(C)C)NC1=O (stereo not given in full)	-0.664 (inactive)	0.0774	1.44 (inactive)	-0.172 (inactive)	0.0094 (inactive)	-0.0134 (inactive)	0.0885	0.063 (inactive)	0.41 (inactive)	-3.22	0.939	0.703	-0.293	-0.549	-0.361	-0.046	-0.618 (inactive)	-0.955	1.28	1.31 (inactive)
C=CCNC(=O)[C@H]1[C@@H]2C(=O)O[C@@H](c3ccccc3)[C@@H](c3ccccc3)N2[C@@H](c2ccc(O)cc2)[C@]12C(=O)Nc1ccc(C#CC3=CCCCC3)cc12	-0.164 (inactive)	0.802	1.54 (inactive)	1.23 (inactive)	-0.355 (inactive)	1.1 (inactive)	-0.101	1.18 (inactive)	0.676 (inactive)	1.61	-0.931	-0.826	-0.66	-3.3	-4.46	-0.341	0.523 (inactive)	-1.14	-1.79	-1.63 (inactive)
COCCOC(=O)N1C(=O)[C@@]2(c3cc(C#CC4=CCCCC4)ccc31)[C@H](C(=O)N1CCc3cc(OC)c(OC)cc3C1)[C@H]1C(=O)O[C@H](c3ccccc3)[C@H](c3ccccc3)N1[C@@H]2c1ccc(O)cc1	0.448 (inactive)	0.679	0.996 (inactive)	0.755 (inactive)	0.067 (inactive)	0.827 (inactive)	0.228	1.58 (inactive)	-0.0332 (inactive)	1.18	0.59	0.479	0.334	-1.16	-0.583	-0.427	0.508 (inactive)	-0.388	0.403	0.481 (inactive)
COCCOC(=O)N1C(=O)[C@@]2(c3cc(C#CCCO)ccc31)[C@H](c1ccc(O)cc1)N1[C@H](c3ccccc3)[C@H](c3ccccc3)OC(=O)[C@H]1[C@@H]2C(=O)N1CCc2cc(OC)c(OC)cc2C1	-0.0188 (inactive)	0.469	1.22 (inactive)	0.141 (inactive)	0.203 (inactive)	0.286 (inactive)	0.212	0.611 (inactive)	0.522 (inactive)	1.02	1.1	0.462	1.04	0.664	0.113	0.374	0.57 (inactive)	-0.253	-0.602	-0.0256 (inactive)
C=CCC(OC(C)=O)[C@@H]1[C@@H](N(Cc2cccc3ccccc23)C(=O)c2ccc(-c3ccccc3)cc2)c2cc(OCCCO)ccc2N1C(=O)c1ccc2ccccc2n1 (stereo not given in full)	-0.688 (inactive)	0.123	0.0025 (inactive)	-0.232 (inactive)	-0.44 (inactive)	-0.0821 (inactive)	1.14	-0.0242 (inactive)	1.04 (inactive)	1.48	-0.421	0.587	0.589	-0.848	-0.842	1.08	-0.12 (inactive)	0.61	-0.0192	0.701 (inactive)
